Data from PubChem BioAssay (Tox21).
Records with an inconclusive call do not appear. Active and inactive are the calls of the source. Calls come from the whole dose curve; as a rule, active = well fitted activation curve with a large enough effect in the signal ratio in the repeat runs (not every such curve was filed as active); inconclusive = weak or mixed curves, or effect the other way; inactive = flat fitted curve, though single readings scatter; the % refers to the signal ratio.

test: qHTS assay to identify small molecule agonists of the endoplasmic reticulum stress response signaling pathway (AID 1159516); settings: ESRE-bla HeLa, ER stress beta-lactamase reporter, 5 h; series mostly up to 61 µM; activation: at the top concentration
Source text: National Center for Advancing Translational Sciences [NCATS]
NIH Chemical Genomics Center [NCGC]
U.S. Environmental Protection Agency [EPA]
National Institutes of Environmental Health Sciences [NIEHS]
National Toxicology Program [NTP]
U.S. Food and Drug Administration [FDA]
Endoplasmic Reticulum (ER) plays an important role in cellular signaling, protein folding/maturation, stress response, lipid biosynthesis, calcium storage and release etc. Under stress conditions, proteins in ER misfold or unfold, and leading to the expression of ER stress responsive genes. ER stress has been associated with a variety of pathophysiological conditions such as cancer, inflammation, neurodegenerative diseases, diabetes, ischemic heart disease etc. To identify the compounds that induce ER stress response, an ER stress reporter cell line, CellSensor ESRE-bla HeLa (Life Technologies, Carlsbad, CA) containing a beta-lactamase reporter gene under control of the Endoplasmic reticulum Stress Response Element (ESRE) was used to screen Tox21 10K compound library.
Tox21 Assay Protocol Summary:
ESRE-bla HeLa cells were dispensed at 1,500 cells/6 uL of assay medium per well into black wall/clear-bottom 1536-well plates using a Multidrop Combi (ThermoFisher Scientific, Waltham, MA) dispenser. After the assay plates were incubated at 37 C and 5% CO2 for an overnight, 23 nL of compounds dissolved in DMSO, positive controls or DMSO only was transferred to the assay plate by a Pintool station (Kalypsys, San Diego, CA). The assay plates were incubated at 37 C and 5% CO2 for 5 hr. One uL of LiveBLAzer B/G FRET substrate (Life Technologies) was added using a Flying Reagent Dispenser (Aurora Discovery, San Diego, CA) and the plates were incubated at room temperature for 2 hr. Fluorescence intensity (405 nm excitation, 460 nm and 530 nm emissions) was measured using an Envision plate reader (PerkinElmer, Shelton, CT).
% is set by controls: 0 for no effect and ±100 for the full control effect.

| Compound | outcome | activation |
| --- | --- | --- |
| CC(=O)CCC(C)C | inactive | – |
| C[C@]12CC[C@@H]3c4ccc(O)cc4C[C@@H](CCCCCCCCCS(=O)CCCC(F)(F)C(F)(F)F)[C@H]3[C@@H]1CC[C@@H]2O (stereo not given in full) | – | 4.89% (inactive) |
| C/C=C/c1ccc(O)c(OC)c1 | inactive | – |
| CCCCCCCCCCCCCCCCCC(=O)OCC(O)CO (stereo not given) | inactive | – |
| CCN(CC)CCOC(=O)c1ccc(N)cc1 | inactive | – |
| CC(=O)Oc1ccccc1C(=O)O | inactive | – |
| O=C(O)CCCCC1CCSS1 (stereo not given) | inactive | – |
| CC(=O)/C=C/C1=C(C)CCCC1(C)C | inactive | – |
| CN/C(=C\[N+](=O)[O-])NCCSCc1ccc(CN(C)C)o1 | inactive | – |
| Cc1ccc(O)c(-n2nc3ccccc3n2)c1 | inactive | – |
| CC(C)=CCC/C(C)=C/CO | inactive | – |
| C=CCOC(=O)CC(C)C | inactive | – |
| COc1cc(C=O)ccc1O | inactive | – |
| CC1(C)O[C@@H]2[C@@H](CO[C@@]3(COS(N)(=O)=O)OC(C)(C)O[C@@H]23)O1 | inactive | – |
| C[C@]12CC[C@@H]3c4ccc(O)cc4CC[C@H]3[C@@H]1CCC2=O | inactive | – |
| CC1=NN(c2ccccc2)C(=O)C1 | inactive | – |
| CCc1cc(C(N)=S)ccn1 | inactive | – |
| Cc1cccc(C)c1O | inactive | – |
| COc1ccccc1NC(=O)CC(C)=O | inactive | – |
| C[C@]12C[C@H](O)[C@H]3[C@@H](CCC4=CC(=O)CC[C@@]43C)[C@@H]1CC[C@@H]2C(=O)CO | inactive | – |

| Compound | outcome | activation |
| --- | --- | --- |
| COC1=CC(=O)C[C@@H](C)[C@]12Oc1c(Cl)c(OC)cc(OC)c1C2=O | inactive | – |
| COc1ccccc1O | – | -3.45% [at 78.8 µM] (inactive) |
| NC(=O)N/N=C/c1ccc([N+](=O)[O-])o1 | inactive | – |
| N[C@@H](Cc1c[nH]c2ccc(O)cc12)C(=O)O | inactive | – |
| CCN1CCCC1=O | inactive | – |
| COCC(C)N (stereo not given) | inactive | – |
| O=[N+]([O-])c1ccc(O)cc1 | inactive | – |
| CCCCC/C(C=O)=C\c1ccccc1 | inactive | – |
| Nc1cccc(N)c1 | inactive | – |
| CC(C)CC(C)CC(O)CC(C)C (stereo not given) | inactive | – |
| Cc1cccc(Nc2cc(Cl)nc(SCC(=O)O)n2)c1C | inactive | – |
| CO[C@H]1C=CO[C@@]2(C)Oc3c(C)c(O)c4c(O)c(c(/C=N/N5CCN(C)CC5)c(O)c4c3C2=O)NC(=O)/C(C)=C\C=C[C@H](C)[C@H](O)[C@@H](C)[C@@H](O)[C@@H](C)[C@H](OC(C)=O)[C@@H]1C | inactive | – |
| COC(=O)c1ccc(C=O)cc1 | inactive | – |
| O=C(OCc1ccccc1)c1ccccc1 | inactive | – |
| C#C[C@]1(O)CC[C@H]2[C@@H]3CCC4=CC(=O)CC[C@@H]4[C@H]3CC[C@@]21CC | inactive | – |
| OCCCc1ccccc1 | inactive | – |
| Oc1cccc(O)c1 | inactive | – |
| CN(C)C=O | inactive | – |
| O=C1CCCCCN1 | inactive | – |
| OC[C@@H](O)[C@@H](O)[C@H](O)[C@H](O)CO | inactive | – |
